Results taken from PubChem BioAssay (NCI).
Compounds without any hit were thinned out: in the full panel of roughly 83,000, 20% have a hit.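 Each cell line was grown in a 96-well plate and treated with one concentration of compound for 48 hours. Values below 10 were considered active.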 The source made the active and inactive calls.

Key:
Assay in all cases: NCI-60 one-dose screen, 48 h (100 = growth as untreated, 0 = no growth, -100 = all killed)
Details in all cases: 10 µM unless noted
[1] = tested on: HCT-15 colon
[2] = tested on: HT29 colon
[3] = tested on: SNB-75 CNS
[4] = tested on: SNB-19 CNS
[5] = tested on: U251 CNS
[6] = tested on: PC-3 prostate
[7] = tested on: SK-MEL-5 melanoma
[8] = tested on: UACC-62 melanoma
[9] = tested on: LOX IMVI melanoma
[10] = tested on: SK-MEL-28 melanoma
[11] = tested on: SK-MEL-2 melanoma
[12] = tested on: EKVX NSCLC
[13] = tested on: SN12C renal
[14] = tested on: UO-31 renal
[15] = tested on: TK-10 renal
[16] = tested on: ACHN renal
[17] = tested on: CAKI-1 renal
[18] = tested on: A498 renal
[19] = tested on: CCRF-CEM leukemia
[20] = tested on: MOLT-4 leukemia

Measured: growth

CNC(=O)c1cc(Oc2ccc3nc(NC(C)=O)sc3c2)ccn1
inactive: [1] 106% | [2] 110% | [3] 84.4% | [4] 106% | [5] 98.4% | [6] 96.3% | [7] 101% | [8] 98.8% | [9] 93.2% | [10] 105% | [11] 94.9% | [12] 97.8% | [13] 106% | [14] 95% | [15] 104% | [16] 104% | [17] 89.2% | [18] 106% | [19] 94.7% | [20] 90.4%

COC(=O)c1c2c(c(C)[n+]([O-])c1C)C(=O)C=C(NCc1ccc(Br)cc1)C2=O
active: [1] -63% | [2] -5.46% | [3] -98.6% | [4] -87.2% | [5] -41% | [6] -11.1% | [7] -97.5% | [8] -59.5% | [9] -75.7% | [10] -39.6% | [11] -54% | [12] -85.3% | [13] -77.7% | [14] -85.8% | [15] 2.5% | [16] -73.2% | [17] -25.7% | [18] -86.4% | [19] -12.6% | [20] -21.7%

Cc1ccc(S(=O)(=O)N2CCCC2CO)cc1 (stereo not given)
inactive: [1] 95% | [2] 88.5% | [3] 68.1% | [4] 98.9% | [5] 98.1% | [6] 75.6% | [7] 98.4% | [8] 104% | [9] 86.3% | [10] 163% | [11] 96.3% | [12] 101% | [13] 101% | [14] 94.2% | [15] 101% | [16] 89.3% | [17] 85.6% | [18] 65.7% | [19] 68.5% | [20] 98.8%

N#CCSc1nnc2n(Cc3ccccc3)c(=O)c3c4c(sc3n12)CCCC4
inactive: [1] 96.2% | [2] 111% | [3] 91.1% | [4] 104% | [5] 101% | [6] 95.2% | [7] 95.3% | [8] 95.6% | [9] 98.1% | [10] 116% | [11] 96% | [12] 94.1% | [13] 96.8% | [14] 76.2% | [15] 103% | [16] 106% | [17] 86.2% | [18] 93.4% | [19] 86.5% | [20] 90.7%

CN(CCn1sc(=O)n(Cc2ccccc2)c1=O)Cc1ccc2c(Cl)cc(Cl)c(O)c2n1
active: [14] -11.7%
inactive: [1] 16.3% | [2] 39.9% | [3] 74.6% | [4] 39.7% | [5] 27% | [6] 35.5% | [7] 59.5% | [8] 29.8% | [9] 30.7% | [10] 59.8% | [11] 66.9% | [12] 35.9% | [13] 34.7% | [15] 63.7% | [16] 27.8% | [17] 46.4% | [18] 68.4% | [19] 27.6% | [20] 27.7%

O=C(Cn1c(=O)sc2nc3ccccc3nc21)Nc1ncc(Cc2cccc(Cl)c2Cl)s1
inactive: [1] 98.7% | [2] 107% | [3] 74.6% | [4] 93.4% | [5] 94.9% | [6] 87.9% | [7] 99.9% | [8] 79.1% | [9] 94.6% | [10] 120% | [11] 103% | [12] 75.1% | [13] 92.2% | [14] 65.5% | [15] 95.5% | [16] 100% | [17] 71.7% | [18] 113% | [19] 99.8% | [20] 99.8%

N#C/C(=C/c1ccc([N+](=O)[O-])cc1)n1nnc2cc(F)c(F)cc21
active: [1] -7.15%
inactive: [2] 69.4% | [3] 74.9% | [4] 73.7% | [5] 59% | [6] 52.5% | [7] 88.6% | [8] 57.2% | [9] 42.4% | [10] 97.6% | [11] 75.6% | [12] 103% | [13] 61.1% | [14] 64.7% | [15] 24.5% | [16] 36.2% | [17] 71.2% | [18] 75.3% | [19] 15.1% | [20] 38.6%

COc1ccc(/C(C)=C(/c2ccc(OCCCN(C)C)cc2)c2ccc(OC(=O)Cc3ccccc3)cc2)cc1
active: [2] 7.51% | [9] -5.23%
inactive: [1] 54.6% | [3] 79% | [4] 90% | [5] 55.1% | [6] 71.9% | [7] 79.5% | [8] 70.2% | [10] 70.8% | [11] 91% | [12] 65.8% | [13] 82.4% | [14] 53.4% | [15] 95.2% | [16] 87.2% | [17] 92.9% | [18] 83.1% | [19] 65% | [20] 47.5%

Cc1ccc(Sc2nnc(/N=C3\C(=O)Nc4ccccc43)s2)cc1
inactive: [1] 105% | [2] 111% | [3] 87.5% | [4] 101% | [5] 97.4% | [6] 99.7% | [7] 107% | [8] 103% | [9] 97.8% | [10] 105% | [11] 105% | [12] 102% | [13] 97.5% | [14] 90.5% | [15] 104% | [16] 96.6% | [17] 85.6% | [18] 93.6% | [19] 93.4% | [20] 100%

Cc1ccc(NC(=S)NNC(=S)NNc2ccccc2)cc1C
inactive: [1] 103% | [2] 104% | [3] 107% | [4] 106% | [5] 96.8% | [6] 55.7% | [7] 95.7% | [8] 104% | [9] 106% | [10] 115% | [11] 91.2% | [12] 108% | [13] 101% | [14] 77.2% | [15] 104% | [16] 99.1% | [17] 95% | [18] 93.7% | [19] 44.4% | [20] 45%

COC(=O)c1cc(-c2ccc(S(C)(=O)=O)cc2)[nH]c1N/N=C/c1c(Cl)cccc1Cl
inactive: [1] 26.2% | [2] 14.5% | [3] 10.1% | [4] 22.8% | [5] 26.8% | [6] 15.6% | [7] 25.7% | [8] 58% | [9] 43.6% | [10] 28.2% | [12] 42.2% | [13] 39.4% | [14] 22.5% | [15] 19.2% | [16] 53.7% | [17] 30.3%
active: [11] -18.8% | [18] -22.5% | [19] 1.59% | [20] 6.05%

O=C(Nc1nc2ccc(F)cc2s1)c1cccnc1Nc1ccc(Cl)cc1
inactive: [1] 29% | [2] 30.1% | [3] 62.2% | [4] 26.4% | [5] 21.6% | [6] 14% | [8] 28.4% | [9] 48.3% | [10] 61.9% | [11] 54.4% | [13] 17.9% | [14] 56.2% | [15] 27.4% | [16] 38.8% | [17] 20.2% | [18] 17.9% | [20] 16.6%
active: [7] 5.56% | [12] 9.81% | [19] 5.11%

Cc1oc(-c2ccc(Cl)cc2)nc1/C=C/C(=O)c1ccccc1
inactive: [1] 97.5% | [2] 107% | [3] 93.2% | [4] 97.6% | [5] 97.5% | [6] 93.6% | [7] 99% | [8] 87.5% | [9] 99.6% | [10] 105% | [11] 100% | [12] 95% | [13] 95.6% | [14] 83.9% | [15] 122% | [16] 101% | [17] 91.9% | [18] 101% | [19] 97% | [20] 92.3%

Cc1ccccc1/C=C1\CN(C(=O)OC(C)(C)C)C/C(=C\c2ccccc2C)C1=O
inactive: [3] 53.4% | [4] 39.1% | [6] 21.9% | [7] 83% | [8] 28.7% | [10] 55.5% | [11] 86.4% | [12] 55.6% | [14] 31.9% | [15] 30.3% | [17] 28.8% | [18] 84.8% | [20] 10.8%
active: [1] 1.66% | [2] -26.4% | [5] 0.0873% | [9] -62.4% | [13] -6.85% | [16] -21.7% | [19] 2.95%

Cc1ccc(-c2cc(-c3ccc(Cl)cc3)nc(NC(=O)c3cccnc3)n2)cc1
inactive: [1] 94.5% | [2] 109% | [3] 99.8% | [4] 94.6% | [5] 101% | [6] 85.5% | [7] 93.6% | [8] 76% | [9] 95.7% | [10] 106% | [11] 109% | [12] 102% | [13] 103% | [14] 79% | [15] 115% | [16] 103% | [17] 94.2% | [18] 111% | [19] 106% | [20] 93.2%
